Sampled rows, rich in hits. Any-hit rate of the full collection: about 19%.
TDP1 cell noCPT: qHTS for Inhibitors of human tyrosyl-DNA phosphodiesterase 1 (TDP1): qHTS in cells in absence of CPT; DT40 Tdp1-/- hTDP1 cells, no CPT, ATP luminescence, 48 h; Potency, µM (series often up to 46.2 µM), for inactives: at the top dose activity change, negative = growth inhibition, actives largely listed as inhibitors; actives 15% (n = 420,000); AID 686978, 2013; further: potency means the concentration at half of the fitted maximal effect; nearly all actives have a fitted effect of over 55% in size
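Readout: luminescence from CellTiter-Glo after 30 min in the dark at RT. Cells: DT40 Tdp1-/- with stable hTDP1, 400/well. Exposure: compounds alone, ≥48 hr, 37 °C.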
HT1080 IDH1KD tx: kills HT-1080 cells with IDH1 knockdown. HT-1080 IDH1 knockdown viability, ATP luminescence, 48 h. AID 686971. actives 2% (n = 360,000). Potency, µM (doses to about 46.1 µM), without a hit: at the highest dose activity, negative = toxicity, usual class: cytotoxic;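 further: potency means the concentration at half of the fitted maximal effect; 0% = DMSO wells and -100% = cell-free medium wells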
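IDH1KD HT-1080 cells, 750/well, RPMI + 5% FBS; compound pinned after 2 h settling; 48 h, 37 °C; CellTiter-Glo luminescence; % activity normalised to DMSO and no-cell wells; curves fitted, classed by r2 and efficacy.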
DT40 TDP1 CPT: growth inhibition of DT40 Tdp1-/-;hTDP1 cells with camptothecin (screen for TDP1 inhibitors); chicken DT40 Tdp1-/-;hTDP1 cells + 20 nM CPT, ATP luminescence, 48 h; Potency, µM (titrated, usually from 46.2 µM), inactives show at the highest dose activity change, negative = growth inhibition, actives largely listed as inhibitors; actives 12% (n = 420,000); AID 686979; further: potency means the concentration at half of the fitted maximal effect; nearly all actives have a fitted effect of over 55% in size
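Cell growth measured by CellTiter-Glo luminescence after a minimum 48 h, 37 C compound exposure with 20 nM CPT in Tdp1-knockout DT40 cells stably expressing hTDP1, seeded 400/well; qHTS titration format.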
HT1080NT lethal: kills 2HG-producing HT-1080-NT fibrosarcoma cells; HT-1080-NT fibrosarcoma viability, CellTiter-Glo ATP luminescence, 48 h; Potency, µM (highest dose often 46.1 µM), without a hit: at the highest dose activity, negative = less viability, hits mostly cytotoxic; actives 1.6% (n = 360,000);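 further: NT is the 2HG producing partner of a matched IDH1 knockdown line; potency means the concentration at half of the fitted maximal effect; 0% = DMSO-treated cells and -100% = media-only wells without cells; nearly all actives have a fitted effect of over 55% in size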
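A 48-hour cytotoxicity screen used HT-1080-NT cells plated 2 hours before compound delivery. ATP-based CellTiter-Glo luminescence measured viability, normalized to DMSO and no-cell controls.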
IL-1B inflam inh: inflammasome signaling inhibition, IL-1 beta readout. activity change, % at 57.5 µM. THP-1 LPS/ATP IL-1B secretion, AlphaLISA, 16 h; active compounds read low. AID 743279. actives 4.7% (n = 360,000); in the data active means activity change below about -50%; inconclusive means mostly about -30% to -49%
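Secreted IL-1B measured by AlphaLISA bead assay after 16 h compound exposure of THP-1 cells; compounds (final up to 57.5 uM) added 1 h before LPS (250 ng/mL) and ATP (1.25 mM) stimulation; lower signal means less secretion.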
Numbers without * were called inactive; ? = inconclusive; / = no result given; [ ] = remark or other dose. Unless noted, the call rests on the fitted dose curve; in most records, active means well fitted curve in the direction sought with a large enough effect; inconclusive means small, poorly fitted or top-dose-only effect, or another doubt; inactive means no such curve, though single readings can be large; an effect the other way counts as inactive or inconclusive. Unless noted, on the % scale 0 is the no-effect control and ±100 the full control effect.

SMILES	TDP1 cell noCPT	HT1080 IDH1KD tx	DT40 TDP1 CPT	HT1080NT lethal	IL-1B inflam inh
Cc1cccc(CNC(=O)c2c3n(c(C)cc2=O)-c2ccccc2SC(c2sccc2C)C3)n1 (stereo not drawn)	-13.5%	/	-4.8%[9.04 µM]	/	/
CCOC(=O)C1(CCc2ccccc2)CCN(C(=O)[C@@H]2C[C@@H](C)NC(=S)N2)CC1	-16.4%	-7.7%	-27.5%	-6.3%	8.9
O=C1Nc2ccccc2C1=Nc1ccccc1-c1ccccc1	?	5.6%	?	-6.7%	-70.4*
COc1ccc(-c2cnc3c(NC(C)=O)cc(-c4ccccc4OC)cn23)cc1OC	-82.8%	25.9µM*	11.6µM*	?	/
Clc1ccc(-c2nc(NCCN3CCOCC3)c3ccccc3n2)cc1	?	?	?	?	-61.0*
CCc1ccc(NC(=O)C2CCN(S(=O)(=O)c3c(C)noc3/C=C/c3cccs3)CC2)cc1	18.4µM*	/	?	/	/
CCCCNc1ccc(C(CC(N)=O)NC(=O)Cc2cccc3ccccc23)cc1[N+](=O)[O-] (stereo not drawn)	-21.5%	7.0%	-7.2%	9.6%	-0.7
O=C(NC1CCCCC1)C(c1ccc(O)cc1)N(CC1CCCO1)C(=O)C1COc2ccccc2O1 (stereo not drawn)	?	4.61µM*	?	4.61µM*	-12.5
O=C(COC(=O)c1ccc(Cl)nc1)Nc1ccc2c(c1)OCCO2	-19.0%	?	1.8%	1.6%	21.9
Cc1ccc(OC(C)C(=O)N2CCc3ccccc32)c([N+](=O)[O-])n1 (stereo not drawn)	-2.2%	0.2%	1.2%	7.2%	1.2
COc1cccc(-c2ncc3ccccc3c2COC(=O)N2CCOCC2)c1	?	6.4%	?	-4.0%	-21.2
COc1ccccc1C(=O)NC(=O)COC(=O)CCOc1cc(C)ccc1C	-3.8%	8.8%	-3.3%	-4.4%	0.0
CCOCCCNC(=O)c1c(NC(=O)c2nc(SCC)ncc2Cl)sc2c1CCCC2	10µM*	/	?	/	/
c1ccc(-c2nc(-c3cccnc3)cs2)cc1	-16.5%	0.0%	-10.0%	8.0%	23.6
COc1ccc(C(C(=O)NC2CCCC2)N(CC2CCCO2)C(=O)Cc2cccs2)cc1OC (stereo not drawn)	8.4%	0.7%	5.1%	-7.8%	3.4
COc1ccccc1N1CCN(C(=O)CSc2nc(N)cc(=O)[nH]2)CC1	-8.4%	-11.4%	?	2.2%[9.24 µM]	0.0
O=C1CCSC2(C(=O)N(Cc3ccc(F)cc3)c3ccccc32)N1c1ccc(F)c(F)c1 (stereo not drawn)	10.3µM*	/	7.31µM*	/	/
S=c1nc(-c2ccccc2)[nH]c2ccccc12	-25.2%	-12.4%	?	-21.0%	10.0
COc1ccc(OC)c(CCNC(=O)CCn2c(=O)c3cccn3c3cccnc32)c1	16.4µM*	/	?	/	/
NC(Cc1ccc(C(F)(F)F)cc1)c1csc(Nc2cc(NCc3ccco3)ncn2)n1 (stereo not drawn)	16.4µM*	16.4µM*	20.6µM*	23.1µM*	?
C=C(C)C1Cc2nc(N)nc(C)c2C1 (stereo not drawn)	-13.5%	5.1%	-14.0%	2.7%	25.3
Cc1cccc(CS(=O)(=O)Cc2ccc(C(=O)NCc3cccs3)o2)c1	-23.4%	-8.4%	1.4%	-1.1%	3.0
Clc1ccc(CSc2nnc(-c3sccc3-n3cccc3)o2)cc1	?	-4.5%	-5.4%	-10.3%	-13.6
COc1ccc(N2CCN(C(=O)CSc3ncccc3-c3nc4ccccc4[nH]3)CC2)cc1	29.1µM*	7.5%	18.4µM*	2.9%	7.2
Cc1cccnc1Nc1nc(-c2ccc(O)c(O)c2)cs1	3.66µM*	-22.0%	3.26µM*	-29.5%	0.0
SMILES	TDP1 cell noCPT	HT1080 IDH1KD tx	DT40 TDP1 CPT	HT1080NT lethal	IL-1B inflam inh
O=C(Nc1cc(C(F)(F)F)cc(C(F)(F)F)c1)c1ccc(Cn2cc(C(F)(F)F)ccc2=O)cc1	16.4µM*	-22.3%	20.6µM*	-12.0%	29.4
Cc1noc(C)c1S(=O)(=O)N1CCC(C(=O)N2CCN(c3ccccc3)CC2)CC1	?	/	-0.1%	/	/
CCCCNC(=S)N=Nc1c(O)[nH]c2ccccc12	10.3µM*	?	?	-3.8%	-17.4
Cc1ccc(S(=O)(=O)N2CCOCC2)cc1C(=O)Nc1cc(S(=O)(=O)N2CCCCC2)ccc1O	?	-1.9%	?	-1.6%	2.7
O=C(c1ccco1)N1CCN(Cc2c(Cl)cccc2Cl)CC1	9.2µM*	-13.2%	?	-2.2%	0.0
Cc1ccc(C(=O)OCC(=O)N2c3ccccc3NC(=O)C2(C)C)cc1S(=O)(=O)N1CCCCC1	14.6µM*	-19.0%	?	-18.6%	-19.2
Cc1ccc(NC(=O)COC(=O)CCc2ccccc2)cc1S(=O)(=O)N1CCOCC1	0.9%	7.6%	3.0%	-5.7%	-16.6
Cc1cc(N2CCCC2=O)c(N)cc1N	-5.8%	-2.4%	-0.9%	4.5%	-3.9
CCOC(=O)c1c(-c2ccc(C)o2)csc1NC(=S)NC(=O)N(C)C	?	12.6µM*	?	10µM*	54.0
CCN(CC)S(=O)(=O)c1ccc(O)c(NC(=O)CN2CCc3ccccc3C2)c1	?	0.3%	1.3%	-0.3%	7.1
Cc1ccc(C(=O)OC(C)C(=O)NC2CCCCC2C)cc1S(=O)(=O)N1CCCCC1 (stereo not drawn)	?	-0.5%	18.4µM*	12.5%	23.3
CC1(c2ccc(O)cc2)NC(=O)N(c2ccccc2)N1 (stereo not drawn)	2.2%	10.3µM*	33.2%	5.8µM*	0.0
CCN(C(=O)CCS(=O)(=O)c1cc2[nH]c(=O)c(=O)[nH]c2cc1C)c1ccccc1	-13.2%	/	14.7%	/	/
Cc1cccc(CNC(=O)c2ccc(Cn3c(SCc4ccccc4)nc4cccnc43)cc2)c1	16.4µM*	/	?	/	/
O=C(Nc1ccc2c(c1)nc1n2CCN(Cc2ccccc2)C1)NC1CCCCC1	20.6µM*	-5.1%	?	?	-11.7
Cc1cc(C)c(Cn2c3ccccc3c3cnn(CC(=O)N4CCCCC4)c(=O)c32)c(C)c1	-23.4%	/	-22.7%	/	/
CCC1CN(C(=O)N2CCC(C(=O)NCc3cc(OC)ccc3OC)CC2)c2ccccc2O1 (stereo not drawn)	18.4µM*	/	18.4µM*	/	/
CCC(=O)c1cc(Br)ccc1OCC(=O)N1CCN(S(=O)(=O)c2ccccc2)CC1	23.1µM*	2.0%	?	0.5%	-57.8*
CCNC(=O)C1(C)CCN(C(=O)c2cccc(C#N)c2)C1 (stereo not drawn)	6.3%	21.2%	-1.6%	4.7%	11.6
COc1ccc(C(=O)NCCc2c[nH]c3ccc(OC)cc23)cc1	-18.8%	24.6%	2.8%	19.7%	-10.1

Source: PubChem
